Potency and affinity values are given separately.
system: Candida albicans; conditions: 20 µM

Question: With CC(=O)O.COc1ccc2c(=O)oc3c(OC)cc(CCN(C)C)c4c(=O)oc1c2c34 as the molecule, how does the Inhibition read?
Answer: Its Inhibition is -2.47%.

Question: How did the Inhibition turn out when COc1cc(C)c2c(c1C=O)Oc1c(c(C)c(O)c3c1C(O)OC3=O)OC2=O (stereo not given) [STICTIC ACID] was run?
Answer: The Inhibition was -4.28%.

Question: CC1(C)C(=O)N2c3ccccc3C3(CC(N4C(=O)c5ccccc5C4=O)C(=O)O3)C2N1C(=O)OCc1ccccc1 (stereo not given) was tested. Which Inhibition did it give?
Answer: The Inhibition was 1.22%.

Question: COc1c2occc2cc2ccc(=O)oc12 [METHOXSALEN] was tested. Which Inhibition did it give?
Answer: The Inhibition was -3.39%.

Question: C=C1C(=O)OC2CC(C)C3(O)CCC(=O)C3(C)CC12 (stereo not given) was tested. Which Inhibition did it give?
Answer: Its Inhibition is 2.8%.

Question: For COc1ccc2c(c1OC)C(=O)O[C@@H]2[C@H]1c2c(cc3c(c2OC)OCO3)CCN1C [NOSCAPINE], which Inhibition is on record?
Answer: The Inhibition was -0.41%.

Question: CC(C)CC1NC(=O)C(C(C)C)NC(=O)CC(C)COC(=O)C(CC(C)C)N(C)C(=O)C(C(C)C)NC(=O)C(C(C)C)OC1=O (stereo not given) was tested. Which Inhibition did it give?
Answer: The Inhibition was -1.26%.

Question: With COc1c2occc2c(OC)c2c(=O)cc(C)oc12 [KHELLIN] as the molecule, how does the Inhibition read?
Answer: Its Inhibition is -0.57%.

Question: CCCCCc1cc(O)cc2c1Oc1cc(O)cc(C(=O)CCCC)c1C(=O)O2 was tested. Which Inhibition did it give?
Answer: Its Inhibition is 2.52%.

Question: For CC(=O)Oc1ccc2ccc(=O)oc2c1OC(C)=O, which Inhibition is on record?
Answer: The Inhibition was -1.13%.

Question: O=c1oc2c(O)c(O)cc3c(=O)oc4c(O)c(O)cc1c4c23 [ELLAGIC ACID] was tested. Which Inhibition did it give?
Answer: The Inhibition was 8.04%.

Question: How did the Inhibition turn out when COC(=O)[C@@H]1[C@H]2C[C@@H]3c4[nH]c5ccccc5c4CCN3C[C@@H]2CC[C@@H]1O was run?
Answer: The Inhibition was -3.73%.

Question: Which Inhibition does the source give for COc1cc([C@@H]2c3cc4c(cc3[C@@H](OC3OC5CO[C@@H](c6cccs6)OC5C(O)C3O)[C@H]3COC(=O)[C@H]23)OCO4)cc(OC)c1O (stereo not given in full) here?
Answer: The Inhibition was 0.54%.

Question: With COC(=O)C1C2CC3c4[nH]c5cc(OC)ccc5c4CCN3CC2CC(OC(=O)CCc2cc(OC)c(OC)c(OC)c2)C1OC (stereo not given) as the molecule, how does the Inhibition read?
Answer: Its Inhibition is -0.42%.

Question: With CN1CCc2cc3c(cc2C(=O)Cc2ccc4c(c2C1)OCO4)OCO3.Cl [PROTOPINE HYDROCHLORIDE] as the molecule, how does the Inhibition read?
Answer: Its Inhibition is -1.7%.

Question: CC(C)=CC(=O)OC1C2C(C)C(=O)OC2C(O)C(C)C2C=CC(=O)C21C (stereo not given) was tested. Which Inhibition did it give?
Answer: Its Inhibition is 0.18%.

Question: With CC1(C)CCCC2(C)C3=C(CCC12)C(=O)OC3 (stereo not given) as the molecule, how does the Inhibition read?
Answer: Its Inhibition is 0.95%.

Question: With CC(=O)CCCCn1c(=O)c2c(ncn2C)n(C)c1=O [PENTOXIFYLLINE] as the molecule, how does the Inhibition read?
Answer: Its Inhibition is 4.24%.

Question: Which Inhibition does the source give for COC(=O)NC1C(C)OC(OC2C/C=C(/C)C3C=CC4C(OC5CC(OC6CCC(OC7CC(O)C(OC8CCC(O)C(C)O8)C(C)O7)C(C)O6)C(OC(C)=O)C(C)O5)C(C)CC(C)C4C3(C)/C(O)=C3/C(=O)OC4(CC(C=O)=CC(O)C4/C=C\2C)C3=O)CC1(C)[N+](=O)[O-] (stereo not given) here?
Answer: The Inhibition was 4.81%.

Question: Which Inhibition does the source give for COc1cc2c3c(c4ccc(OC)c(OC)c4c2cc1OC)CN1CCC[C@@H]1C3 [TYLOCREBRINE] here?
Answer: The Inhibition was -1.43%.

Question: How did the Inhibition turn out when CC(=O)C1CCCC(=O)/C=C/C(=O)O1 (stereo not given) was run?
Answer: The Inhibition was 6.81%.

Question: Which Inhibition does the source give for C=C1C(=O)OC2CC3(C)CCCC(C)C3=CC12 (stereo not given) here?
Answer: The Inhibition was 0.7%.

Question: CC(C)=CCc1c2c(c3occ(-c4ccc(O)c(O)c4)c(=O)c3c1O)C=CC(C)(C)O2 [POMIFERIN] was tested. Which Inhibition did it give?
Answer: Its Inhibition is -6.81%.

Question: For CCC1NC(=O)C(NC(=O)c2ncccc2O)C(C)OC(=O)C(c2ccccc2)NC(=O)C2CC(=O)CCN2C(=O)C(Cc2ccccc2)N(C)C(=O)C2CCCN2C1=O (stereo not given), which Inhibition is on record?
Answer: Its Inhibition is -3.25%.

Question: Which Inhibition does the source give for C[C@@H]1C(=O)C[C@H]2C(C)(C)CCC[C@]2(C)[C@@]1(O)CCc1ccoc1 here?
Answer: Its Inhibition is 5.12%.
